According to the supplement of paper PMC9262897, “Low-cost anti-mycobacterial drug discovery using engineered E. coli” (Nature Communications, 2022):
Where a name gives a salt, the structure may show the parent alone. ± gives the standard deviation of the averaged measurements.

System: E. coli TESEC Mtb Alr
Assay: growth (OD600 after 10 h); higher = more growth (less inhibition)
Settings: compound 0.1 mM
Experimental: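 TESEC Mtb Alr E. coli, or the Alr+ wild-type control, in 384-well plates with Prestwick library compounds at 0.1 mM and 1% DMSO, across arabinose induction levels of 1E3 to 1E7 nM. Growth is read as OD600 after 10 h at 37 °C in triplicate biological replicates.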

[1] = arabinose 1000 nM, raw OD600 reference: median of DMSO wells 0.294, cell-free background 0.041
[2] = arabinose 10000 nM, raw OD600 reference: median of DMSO wells 0.264, cell-free background 0.041
[3] = arabinose 100000 nM, raw OD600 reference: median of DMSO wells 0.201, cell-free background 0.041
[4] = arabinose 1000000 nM, raw OD600 reference: median of DMSO wells 0.193, cell-free background 0.041
[5] = arabinose 10000000 nM, raw OD600 reference: median of DMSO wells 0.146, cell-free background 0.041

Compound | growth [1] | growth [2] | growth [3] | growth [4] | growth [5]
CC(C)c1nc(CN(C)C(=O)N[C@H](C(=O)N[C@@H](Cc2ccccc2)C[C@H](O)[C@H](Cc2ccccc2)NC(=O)OCc2cncs2)C(C)C)cs1 [Ritonavir] | 0.216 ± 0.015 | 0.221 ± 0.025 | 0.217 ± 0.012 | 0.114 ± 0.0092 | 0.159 ± 0.0028
CCCCNc1cc(C(=O)O)cc(S(N)(=O)=O)c1Oc1ccccc1 [Bumetanide] | 0.261 ± 0.021 | 0.251 ± 0.0081 | 0.167 ± 0.018 | 0.159 ± 0.0062 | 0.138 ± 0.0095
CC[C@H](C)C(=O)O[C@H]1C[C@H](O)C=C2C=C[C@H](C)[C@H](CC[C@@H](O)C[C@@H](O)CC(=O)O)[C@H]21 [Pravastatin] | 0.309 ± 0.0081 | 0.297 ± 0.013 | 0.222 ± 0.024 | 0.185 ± 0.019 | 0.152 ± 0.0073
CO[C@H]1/C=C/O[C@@]2(C)Oc3c(C)c(O)c4c(O)c(c(/C=N/N5CCN(C)CC5)c(O)c4c3C2=O)NC(=O)/C(C)=C\C=C\[C@H](C)[C@H](O)[C@@H](C)[C@@H](O)[C@@H](C)[C@H](OC(C)=O)[C@@H]1C [Rifampicin] | 0.0442 ± 0.003 | 0.04117 ± 0.00021 | 0.0444 ± 0.0018 | 0.04127 ± 0.00012 | 0.043 ± 0.0014
CN1CCN(c2c(F)cc3c(=O)c(C(=O)O)cn(CCF)c3c2F)CC1 [Fleroxacin] | 0.04717 ± 0.00045 | 0.0416 ± 0.0006 | 0.0505 ± 0.0014 | 0.0445 ± 0.00081 | 0.0554 ± 0.00072
CCC(=O)[C@@]1(C)[C@H](C)C[C@H]2[C@@H]3CCC4=CC(=O)C=C[C@]4(C)[C@H]3[C@@H](O)C[C@@]21C [Rimexolone] | 0.275 ± 0.019 | 0.248 ± 0.0084 | 0.139 ± 0.005 | 0.148 ± 0.0067 | 0.132 ± 0.0029
CC(C)NCC(O)COc1ccc(CCOCC2CC2)cc1 (stereo not given) [Betaxolol hydrochloride] | 0.301 ± 0.0039 | 0.26 ± 0.0051 | 0.232 ± 0.034 | 0.179 ± 0.014 | 0.161 ± 0.0056
Cc1cccc(C)c1NC(=O)CN1CCN(CCCC(c2ccc(F)cc2)c2ccc(F)cc2)CC1 [Lidoflazine] | 0.311 ± 0.0035 | 0.263 ± 0.0048 | 0.223 ± 0.018 | 0.174 ± 0.0022 | 0.163 ± 0.0025
